The record followed here is PubChem BioAssay.

Assay [1] is described as follows: inhibitors of TNFa-induced NFkB p65 translocation, primary screen, imaging, HUVEC, MLSMR starter and 10KST1 sets (AID 438;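 active = inhibition above 20% together with a positive visual image hit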;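 also: compound added about 3h40 before a 20 min TNFalpha stimulation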;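 as to inhibition: signal is the nuclear over cytoplasmic p65 intensity ratio per well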). Conditions: HUVEC TNFa-induced p65 nuclear translocation; cell count: measured here: nuclei count (cytotoxicity indicator), at 2.08 µM; inhibition: at 2 µM, stronger effect = higher value, 0% TNFa-plus-vehicle, 100% no-TNFa wells.
Assay [2] in a line: inhibitors of mutant huntingtin aggregation, primary screen, imaging, exon1htt(103Q)mCFP cells, high-content imaging (AID 483;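 active = visual image review flags a hit and inhibition of aggregation exceeds 20%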;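 also: compound exposure lasted 3 days before fixation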;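 as to nuclei count: percent of the per-plate median nuclei count of sample wells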). Conditions: exon1htt(103Q)mCFP cell line, aggregate imaging, at 2 µM; inhibition of aggregation: stronger effect = higher value; nuclei count: measured here: cell count, toxicity.
Assay [3] in a line: inhibitors of E-selectin induction by TNFa, primary screen, imaging, HUVEC, immunofluorescence, MLSMR starter and 10KST1 sets (AID 487;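 active = visually confirmed hit in the image check and inhibition above 20%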;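 as to inhibition: signal is fraction of cell area covered by stained E-selectin grains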;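 as to nuclei count: 100% = median nuclei count of all wells on the same plate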). Conditions: HUVEC TNFalpha-induced E-selectin immunofluorescence imaging, at 2 µM; inhibition: stronger effect = higher value; nuclei count: measured here: cell number, toxicity.
A short description of assay [4]: DUSP6 inhibitors restoring Erk phosphorylation by chemical complementation, primary imaging in DUSP6-transfected HeLa (AID 609;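 active = compounds giving at least 50% inhibition in the cell-based MKP-3 phosphatase rescue imaging test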;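 as to inhibition: phospho-Erk level distribution per well compared with pooled transfected vehicle control wells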). Conditions: HeLa MKP-3 transfected, phospho-Erk imaging KS statistic, at 10 µM, cells stimulated with TPA for 15 min.
Assay [5] has as its target Dual specificity protein phosphatase 6 (Homo sapiens) (UniProt Q16828). The assay is described as above. Conditions: HeLa MKP-3 transfected, phospho-Erk imaging KS statistic; at 10 µM; stronger effect = higher value; cells stimulated with TPA for 15 min.
Assay [6] deals with Voltage-gated potassium channel subunit beta-2 (Rattus norvegicus) (UniProt P62483). Kind of assay: KvBeta enzyme negative modulators, primary screen, biochemical, NADPH fluorescence (AID 622).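 Also: slope of raw intensity against log time taken from 70 to 1610 s.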 Particulars: recombinant KvBeta, 4-cyanobenzaldehyde reduction, at 10 µM, stronger effect = higher value.
Sequence of Voltage-gated potassium channel subunit beta-2 (Rattus norvegicus) (P62483 whole entry, looked up): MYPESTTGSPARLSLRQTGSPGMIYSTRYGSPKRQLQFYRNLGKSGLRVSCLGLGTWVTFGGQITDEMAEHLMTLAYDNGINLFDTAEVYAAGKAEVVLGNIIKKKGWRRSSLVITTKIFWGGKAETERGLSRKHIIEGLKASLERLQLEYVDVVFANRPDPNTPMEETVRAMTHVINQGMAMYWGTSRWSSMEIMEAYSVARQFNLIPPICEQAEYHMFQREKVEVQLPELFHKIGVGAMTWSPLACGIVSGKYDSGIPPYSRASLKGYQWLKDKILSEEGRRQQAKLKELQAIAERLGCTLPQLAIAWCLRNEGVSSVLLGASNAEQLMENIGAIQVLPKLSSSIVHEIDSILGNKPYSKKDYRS
The target is the same in assay [7]. Kind of assay: KvBeta positive modulators, primary screen, biochemical, NADPH fluorescence (AID 623;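 active = NADPH fluorescence slope more negative than the mean of all samples by about 3 SD, 99.7% confidence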;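 also: fluorescence intensity change per second fitted from 20 to 320 s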). Particulars: Recombinant KvBeta, NADPH fluorescence decrease slope, 10 min; at 10 µM; stronger effect = lower value.
Assay [8] deals with Muscarinic acetylcholine receptor M4 (Homo sapiens) (UniProt P08173). The assay can be described thus: compounds altering M4/GIRK thallium flux, either direction, primary screen, M4 allosteric agonist project, cell-based, HEK293 M4/GIRK, BTC-AM (AID 625;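 active = fluorescence slope after compound addition differing from the mean of all tested samples at 99.7% confidence, mostly higher but some lower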;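 also: thallium influx through GIRK channels coupled to M4 in HEK293 cells with BTC-AM dye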). Conditions: at 10 µM, actives lie on both sides.
Sequence of Muscarinic acetylcholine receptor M4 (Homo sapiens) (P08173 whole entry, looked up): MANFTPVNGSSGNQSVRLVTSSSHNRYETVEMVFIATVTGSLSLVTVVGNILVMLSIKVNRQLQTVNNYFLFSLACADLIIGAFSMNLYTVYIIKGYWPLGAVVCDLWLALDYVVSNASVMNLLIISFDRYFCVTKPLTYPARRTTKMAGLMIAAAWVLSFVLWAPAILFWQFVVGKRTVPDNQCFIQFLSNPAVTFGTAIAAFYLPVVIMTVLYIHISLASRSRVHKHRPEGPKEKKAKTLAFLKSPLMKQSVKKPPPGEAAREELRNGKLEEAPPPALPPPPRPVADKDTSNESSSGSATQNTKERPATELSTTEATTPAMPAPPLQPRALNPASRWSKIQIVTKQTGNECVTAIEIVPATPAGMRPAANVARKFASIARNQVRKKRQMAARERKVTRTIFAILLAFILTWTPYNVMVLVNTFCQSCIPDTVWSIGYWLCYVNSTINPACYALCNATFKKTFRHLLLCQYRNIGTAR
The nature of assay [9]: inhibitors of larval lipid processing in zebrafish, primary screen, whole organism, PED6 fluorescence, gall bladder and intestine (AID 686;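 active = a full or partial loss of lipid-probe fluorescence in the fish gall bladder, intestine or both, judged by eye; inactive = no fluorescence loss, or compound toxic to the fish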;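 also: larvae 5 to 7 days old with five fish per well; signal comes from phospholipase A2 cleavage of quenched PED6 carried via bile; overnight exposure to compound and PED6 before scoring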). Conditions: Zebrafish larvae PED6 lipid processing, fluorescence scoring; screened at 20 µM (by protocol).
A short description of assay [10]: inhibitors of Chlamydomonas gravitaxis, primary screen, whole organism, Chlamydomonas reinhardtii, WT vs cilia-less mutant, absorbance, 96-well (AID 463189;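 active = inhibition at or above 50% relative to wild type and mutant plate controls; inactive = inhibition below 50%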;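 also: 0% = wild type cc124 cells in DMSO and 100% = ciliumless bld1 mutant cells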). Conditions: OD600 absorbance, 2 days, at 10 µM, stronger effect = higher value.
A short description of assay [11]: inhibitors of Sendai virus-induced IRF3 signaling, primary screen, TLR/RLR signaling modifier project, cell-based, Sendai virus stimulus, luciferase, 10K MLSCN set (AID 602276;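 active = inhibition at or above 50% at 10 µM; inactive = inhibition below 50%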;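 also: firefly luciferase from ISG56 promoter only with Renilla not read in this screen; 0% = Sendai virus plus DMSO and 100% = medium plus DMSO without virus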). Particulars: HEK293 RL24 IRF3 luciferase reporter, at 10 µM, stronger effect = higher value.
The nature of assay [12]: inhibitors of poly I:C-induced TLR3 signaling, primary screen, cell-based, poly I:C stimulus, luciferase, 10K MLSCN set (AID 602277;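 active = inhibition of the reporter signal at or above 50%; inactive = inhibition below 50%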). Conditions: HEK293-TLR3 RL24 IRF3 luciferase reporter, at 10 µM, stronger effect = higher value.
Where [13] appears, read: measured here: cell density z-score.
Where [14] appears, read: measured here: nuclear c-Myc green intensity z-score.
The mark [15] stands for this setting: measured here: nuclear pErk red intensity z-score, stronger effect = higher value.

Activity calls are given as the source filed them.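 The calls were made as follows, unless noted: active = fluorescence slope higher than the sample average by over 3 SD (cut at about -0.22 in these data, passing the limit was not always enough); inactive = the rest.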

Sequence of Dual specificity protein phosphatase 6 (Homo sapiens) (Q16828 whole entry, looked up): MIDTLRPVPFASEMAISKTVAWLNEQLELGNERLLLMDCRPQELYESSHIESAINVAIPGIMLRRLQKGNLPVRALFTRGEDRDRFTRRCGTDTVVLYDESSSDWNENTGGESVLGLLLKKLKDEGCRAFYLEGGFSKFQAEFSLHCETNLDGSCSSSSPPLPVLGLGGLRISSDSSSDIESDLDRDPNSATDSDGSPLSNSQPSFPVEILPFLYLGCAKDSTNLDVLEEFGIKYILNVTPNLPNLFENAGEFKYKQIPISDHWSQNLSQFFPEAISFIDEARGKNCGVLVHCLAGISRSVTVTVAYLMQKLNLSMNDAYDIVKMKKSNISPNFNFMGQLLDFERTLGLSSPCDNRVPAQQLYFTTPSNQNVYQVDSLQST

On to `O=C(Nc1ccccn1)NC(C(F)(F)F)C(F)(F)F`, for which, in [1], the cell count was found to be 669. The inhibition is -2.9% (inactive) in [1]; -56% (inactive) in assay [3]; 9.91% (inactive) in assay [5]; 12.6% (inactive) in [10]; 0.13% (inactive) in assay [11]; 5.13% (inactive) in [12]. In addition, the inhibition of aggregation in assay [2] was -15.1% (inactive). Moreover, the values for the nuclei count in assay [2] and in assay [3] were 118% and 139%, respectively. Further, the results for the z-score in [4] (setting [13]), in assay [4] (setting [14]) and in assay [4] (setting [15]) were 0.555, 0.584 and 0.451, respectively. Further, the fluorescence slope is -0.472 (inactive) in assay [6] and 0.00603 (inactive) in [8]. In assay [7], the NADPH fluorescence slope is -0.000163 (inactive). In addition, in assay [9], the compound was classed as inactive.

For `c1ccc2c(c1)[nH]c1c(N3CCC4(CC3)OCCO4)ncnc12`, in assay [1], the cell count amounted to 543. In addition, the inhibition in [1] was -0.4% (inactive); in [3], -72.3% (inactive); in assay [5], -6.59% (inactive); in [10], -1.55% (inactive); in assay [11] it was 2.08% (inactive); in [12], -40% (inactive). In assay [2], the inhibition of aggregation is -24.1% (inactive). Besides, the nuclei count in assay [2] amounted to 94.4%; in assay [3], 119%. The figures for the z-score in assay [4] (setting [13]), in [4] (setting [14]) and in assay [4] (setting [15]) were -0.995, 0.207 and -1.27, respectively. For the same compound, the fluorescence slope was -0.384 (inactive) in assay [6] and 0.00574 (inactive) in assay [8]. Moreover, the NADPH fluorescence slope in [7] was -3.4e-05 (inactive). Besides, the call in assay [9] was inactive.

For the compound `COc1ccccc1N=Cc1nc(-c2ccccc2)oc1OC(C)=O`, the cell count in assay [1] worked out at 451. For the same compound, the inhibition in assay [1] is -8.2% (inactive); in [3], -86.5% (inactive); in [5] it was 13.2% (inactive); in assay [10], 23% (inactive); in assay [11], 18.8% (inactive); in assay [12] it was 40.5% (inactive). The inhibition of aggregation in assay [2] is -25.8% (inactive). Moreover, the nuclei count in [2] stood at 84.2%; in assay [3] it was 132%. Also, the values for the z-score in [4] (setting [13]), in assay [4] (setting [14]) and in assay [4] (setting [15]) were 0.537, -1.18 and 0.127, respectively. Besides, the fluorescence slope is -0.347 (inactive) in assay [6] and 0.00675 (inactive) in assay [8]. Besides, the NADPH fluorescence slope in [7] was -5.8e-05 (inactive). Also, in [9], the result was inactive.

Take `COc1ccccc1Nc1ncnc2c1cnn2-c1cccc(C)c1`: the cell count in assay [1] worked out at 398. Further, the inhibition is -11% (inactive) in assay [1]; -38.9% (inactive) in [3]; -2.59% (inactive) in [5]; 4.11% (inactive) in assay [10]; -27.1% (inactive) in [11]; -52.1% (inactive) in [12]. For the same compound, in assay [2], the inhibition of aggregation was 23.4% (inactive). Further, the nuclei count in [2] was 92.4%; in [3], 133%. Also, the values for the z-score in assay [4] (setting [13]), in assay [4] (setting [14]) and in [4] (setting [15]) were -0.0649, -0.454 and 0.131, respectively. Moreover, the fluorescence slope in assay [6] was -0.356 (inactive); in assay [8], 0.00739 (inactive). Also, in assay [7], the NADPH fluorescence slope is -3.8e-05 (inactive). Also, the compound was called inactive in [9].

With `Fc1ccc(-c2cnc[nH]2)cc1`, the cell count in [1] stood at 501. For the same compound, the inhibition is 0.1% (inactive) in assay [1]; -88.1% (inactive) in assay [3]; 3.42% (inactive) in [5]; -0.515% (inactive) in assay [10]; -22.9% (inactive) in assay [11]; -37.6% (inactive) in [12]. Besides, in [2], the inhibition of aggregation is -41% (inactive). The nuclei count in assay [2] was found to be 64.4%; in [3], 109%. For the same compound, the z-score was -1.11 in [4] (setting [13]), 0.681 in [4] (setting [14]) and -1.47 in assay [4] (setting [15]). For the same compound, the fluorescence slope in assay [6] was -0.513 (inactive); in [8], 0.00534 (inactive). Also, the NADPH fluorescence slope in assay [7] is -9.6e-05 (inactive). The compound was called inactive in [9].
